Active and inactive are the calls of the source. The calls were made as follows: active = hit-call score of the fitted dose curve at least 0.9, where 1 is the maximum; inactive = score below 0.9.

Conditions in all cases: mRNA level, 48 h; actives raise or lower the signal
Read-out in experiment [1]: Alkaline Phosphatase, Placental (ALPP) gene, ALPP (gene 250)
The experiment in a line: LTEA_HepaRG_ALPP: Life Technologies and Expression Analysis (LTEA) Assay for Alkaline Phosphatase, Placental (ALPP) gene using HepaRG (AID 2283468). In a few lines:
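ALPP transcript level, measured by qRT-PCR and normalized to three housekeeping genes (ACTB, GAPDH, POLR2A), after 48 h dosing of differentiated HepaRG in serum-free induction medium. Top concentration 100 uM with half-log dilutions (8 points, 0.5% DMSO, duplicates); bidirectional fitting relative to DMSO.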

Read-out in experiment [2]: Bcl-2 (BAD) gene, BAD (gene 572)
The experiment in a line: LTEA_HepaRG_BAD: Life Technologies and Expression Analysis (LTEA) Assay for Bcl-2 (BAD) gene using HepaRG (AID 2283469). The essentials: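 Read-out: qRT-PCR of BAD mRNA, normalized to three housekeeping genes. Human HepaRG cultures got 48 h chemical exposure in 0.5% DMSO, duplicate eight-point half-log series topping at 100 uM. Gain or loss of signal fitted versus DMSO vehicle.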

Read-out in experiment [3]: Bcl-2 (BAX) gene, BAX (gene 581)
The experiment in a line: LTEA_HepaRG_BAX: Life Technologies and Expression Analysis (LTEA) Assay for Bcl-2 (BAX) gene using HepaRG (AID 2283470). The essentials: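 Cells were thawed, plated for 48 h, moved to serum-free induction medium and dosed for 48 h (highest concentration 100 uM, half-log steps, 0.5% DMSO). Total RNA was then analysed for BAX expression by qRT-PCR.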

Read-out in experiment [4]: adenosine kinase (ADK) gene, ADK (gene 132)
The experiment in a line: LTEA_HepaRG_ADK: Life Technologies and Expression Analysis (LTEA) Assay for adenosine kinase (ADK) gene using HepaRG (AID 2283471). In a few lines:
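ADK expression quantified by qRT-PCR, normalised to three housekeeping genes, after 48 h exposure of HepaRG cells to eight concentrations (top 100 uM, half-log steps, duplicate, 0.5% DMSO). Up- or down-regulation fitted relative to vehicle.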

Read-out in experiment [5]: Alpha-fetoprotein (AFP) gene, AFP (gene 174)
Briefly: LTEA_HepaRG_AFP: Life Technologies and Expression Analysis (LTEA) Assay for Alpha-fetoprotein (AFP) gene using HepaRG (AID 2283472). In a few lines:
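Chemicals were tested on differentiated HepaRG cells for 48 hours at eight concentrations up to 100 uM, with 0.5% DMSO as vehicle. AFP expression was then quantified by qRT-PCR and analyzed for gain or loss relative to DMSO.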

Read-out in a further experiment: BCL2L11 (gene 10018)
The experiment in a line: LTEA_HepaRG_BCL2L11: Life Technologies and Expression Analysis (LTEA) Assay for Bcl-2 (BCL2L11) gene using HepaRG (AID 2283473). The essentials: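 BCL2L11 transcript levels are measured by Fluidigm qRT-PCR, normalized to three housekeeping genes. HepaRG cultures were plated 48 h, then treated 48 h with test chemical (top 100 uM, half-log, 0.5% DMSO vehicle); curves were fitted bidirectionally against DMSO.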

Read-out in experiment [6]: Apolipoprotein A-V (APOA5) gene, APOA5 (gene 116519)
Briefly: LTEA_HepaRG_APOA5: Life Technologies and Expression Analysis (LTEA) Assay for Apolipoprotein A-V (APOA5) gene using HepaRG (AID 2283474). In a few lines:
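APOA5 transcript levels were quantified by qRT-PCR, normalized to three housekeeping genes, after 48 h chemical treatment of HepaRG cells (8 points, 100 uM maximum, half-log steps, 0.5% DMSO). Curves fitted in both directions against vehicle.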

Read-out in experiment [7]: Apoptosis regulator Bcl-2 (Homo sapiens) (UniProt P10415)
Briefly: LTEA_HepaRG_BCL2: Life Technologies and Expression Analysis (LTEA) Assay for Bcl-2 gene using HepaRG (AID 2283475). The essentials:
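Plated human HepaRG cells are exposed to test chemicals for 48 h across eight concentrations from 100 uM downward in half-log steps (0.5% DMSO). BCL2 expression is then measured by qRT-PCR with housekeeping normalisation and fitted bidirectionally against vehicle.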

Read-out in experiment [8]: Bcl-2 (BID) gene, BID (gene 637)
Briefly: LTEA_HepaRG_BID: Life Technologies and Expression Analysis (LTEA) Assay for Bcl-2 (BID) gene using HepaRG (AID 2283476). In a few lines: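 Cells are plated, cultured 48 h, switched to serum-free induction medium, then dosed 48 h (100 uM top, half-log steps, 0.5% DMSO). RNA is isolated and BID expression read by qRT-PCR.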

Read-out in a further experiment: Caspase-3 (Homo sapiens) (UniProt P42574)
Briefly: LTEA_HepaRG_CASP3: Life Technologies and Expression Analysis (LTEA) Assay for cysteine-aspartic acid protease (CASP3) using HepaRG (AID 2283477). In a few lines:
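Expression of CASP3 was quantified by TaqMan qRT-PCR against three housekeeping genes (ACTB, GAPDH, POLR2A), bidirectionally versus 0.5% DMSO. HepaRG cultures received compounds in duplicate, top 100 uM with half-log steps, for 48 h in serum-free induction medium.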

Read-out in experiment [9]: Cytochrome P450 (CYP24A1), CYP24A1 (gene 1591)
Briefly: LTEA_HepaRG_CYP24A1: Life Technologies and Expression Analysis (LTEA) Assay for Cytochrome P450 (CYP24A1) using HepaRG (AID 2283478). The essentials: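 mRNA of CYP24A1 quantified by TaqMan qRT-PCR (ACTB/GAPDH/POLR2A normalization) after 48 h chemical exposure of HepaRG cells, top concentration 100 uM, half-log steps, 0.5% DMSO vehicle, duplicates. Curves fitted bidirectionally against DMSO baseline.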

Read-out in experiment [10]: Cytochrome P450 (CYP1A2), CYP1A2 (gene 1544)
The experiment in a line: LTEA_HepaRG_CYP1A2: Life Technologies and Expression Analysis (LTEA) Assay for Cytochrome P450 (CYP1A2) using HepaRG (AID 2283479). In a few lines:
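CYP1A2 transcript measured by TaqMan qRT-PCR against three housekeeping genes after 48-hour chemical exposure of HepaRG cells. Eight-point half-log series topping at 100 uM in 0.5% DMSO, duplicates; gain or loss fitted relative to vehicle.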

Read-out in experiment [11]: cysteine-aspartic acid protease (CASP8), CASP8 (gene 841)
The experiment in a line: LTEA_HepaRG_CASP8: Life Technologies and Expression Analysis (LTEA) Assay for cysteine-aspartic acid protease (CASP8) using HepaRG (AID 2283480). In a few lines: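 CASP8 transcript measured by TaqMan qRT-PCR with ACTB/GAPDH/POLR2A normalization, after 48 h chemical exposure of HepaRG cells in serum-free induction medium. Eight concentrations, top 100 uM, half-log steps, 0.5% DMSO vehicle; fits in both directions versus DMSO.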

Read-out in experiment [12]: Cytochrome P450 (CYP2B6), CYP2B6 (gene 1555)
The experiment in a line: LTEA_HepaRG_CYP2B6: Life Technologies and Expression Analysis (LTEA) Assay for Cytochrome P450 (CYP2B6) using HepaRG (AID 2283481). In a few lines:
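CYP2B6 transcript level quantified by qRT-PCR against three housekeeping genes, fitted bidirectionally relative to DMSO. HepaRG cultures received chemicals for 48 h, 8-point half-log series from 100 uM in 0.5% DMSO, duplicate wells, serum-free induction medium.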

Read-out in experiment [13]: Cytochrome P450 2C19 (Homo sapiens) (UniProt P33261)
The experiment in a line: LTEA_HepaRG_CYP2C19: Life Technologies and Expression Analysis (LTEA) Assay for CYP2C19 using HepaRG (AID 2283482). The essentials: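 CYP2C19 transcript levels by qRT-PCR, normalized to three housekeeping genes, in HepaRG cells after 48 h chemical exposure. Eight-point half-log series topping at 100 uM, 0.5% DMSO vehicle. Increases and decreases both fitted against DMSO.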

Read-out in another experiment: CYP2C8 (gene 1558)
Briefly: LTEA_HepaRG_CYP2C8: Life Technologies and Expression Analysis (LTEA) Assay for CYP2C8 using HepaRG (AID 2283483). The essentials: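 CYP2C8 expression measured by TaqMan qRT-PCR and normalized to three housekeeping genes. HepaRG cultures were treated for 48 h with an eight-point half-log series topping at 100 uM, vehicle 0.5% DMSO, duplicates; fitted both directions against DMSO.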

Read-out in the next experiment: CYP2C9 (gene 1559)
Briefly: LTEA_HepaRG_CYP2C9: Life Technologies and Expression Analysis (LTEA) Assay for CYP2C9 using HepaRG (AID 2283484). In a few lines: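 CYP2C9 transcript level, quantified by TaqMan qRT-PCR against three housekeeping genes, was fitted bidirectionally relative to 0.5% DMSO. HepaRG cultures were treated 48 h, in duplicate, at eight half-log concentrations topping at 100 uM.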

Read-out in the next experiment: CYP2E1 (gene 1571)
Briefly: LTEA_HepaRG_CYP2E1: Life Technologies and Expression Analysis (LTEA) Assay for CYP2E1 using HepaRG (AID 2283485). In a few lines:
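Readout is qRT-PCR of CYP2E1 mRNA, normalized to three housekeeping genes and fitted bidirectionally against 0.5% DMSO. HepaRG cells were dosed 48 h at eight concentrations, highest 100 uM with half-log dilutions.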

Read-out in another experiment: CYP4A11 (gene 1579)
The experiment in a line: LTEA_HepaRG_CYP4A11: Life Technologies and Expression Analysis (LTEA) Assay for CYP4A11 using HepaRG (AID 2283486). In a few lines:
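Readout is CYP4A11 transcript level by qRT-PCR, normalized to three housekeeping genes and fitted bidirectionally against 0.5% DMSO. Human HepaRG cells were treated 48 h, in duplicate, with an 8-point half-log series topping at 100 uM.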

Read-out in experiment [14]: Cytochrome P450 3A4 (Homo sapiens) (UniProt P08684)
Briefly: LTEA_HepaRG_CYP3A4: Life Technologies and Expression Analysis (LTEA) Assay for CYP3A4 using HepaRG (AID 2283487). In a few lines: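 Differentiated HepaRG cells, plated 48 h, then dosed 48 h in serum-free induction medium with 0.5% DMSO, 8 half-log concentrations up to 100 uM, duplicate. CYP3A4 mRNA by qRT-PCR, normalized to ACTB/GAPDH/POLR2A; bidirectional fit versus DMSO.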

Sequence of Cytochrome P450 2C19 (Homo sapiens) (P33261 whole entry, looked up): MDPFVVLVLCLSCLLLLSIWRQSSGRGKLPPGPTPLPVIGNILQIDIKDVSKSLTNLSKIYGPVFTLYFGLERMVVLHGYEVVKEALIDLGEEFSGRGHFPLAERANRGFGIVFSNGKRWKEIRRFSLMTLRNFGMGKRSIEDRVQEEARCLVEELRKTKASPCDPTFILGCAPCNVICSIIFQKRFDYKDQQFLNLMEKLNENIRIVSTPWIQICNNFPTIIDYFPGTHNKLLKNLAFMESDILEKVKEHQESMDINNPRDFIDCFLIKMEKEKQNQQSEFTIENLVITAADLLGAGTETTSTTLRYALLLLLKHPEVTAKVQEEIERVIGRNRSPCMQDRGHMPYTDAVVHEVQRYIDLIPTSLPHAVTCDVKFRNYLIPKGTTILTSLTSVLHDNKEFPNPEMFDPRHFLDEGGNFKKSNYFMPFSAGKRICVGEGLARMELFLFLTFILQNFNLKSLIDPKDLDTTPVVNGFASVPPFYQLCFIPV
Sequence of Caspase-3 (Homo sapiens) (P42574 whole entry, looked up): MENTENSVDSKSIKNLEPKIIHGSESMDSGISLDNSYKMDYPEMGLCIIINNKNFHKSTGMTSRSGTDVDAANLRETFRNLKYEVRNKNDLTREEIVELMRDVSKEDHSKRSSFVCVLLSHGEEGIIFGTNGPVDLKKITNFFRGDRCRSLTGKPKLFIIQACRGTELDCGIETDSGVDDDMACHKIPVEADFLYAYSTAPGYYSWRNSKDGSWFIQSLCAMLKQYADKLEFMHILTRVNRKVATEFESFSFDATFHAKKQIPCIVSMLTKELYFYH
Sequence of Apoptosis regulator Bcl-2 (Homo sapiens) (P10415 whole entry, looked up): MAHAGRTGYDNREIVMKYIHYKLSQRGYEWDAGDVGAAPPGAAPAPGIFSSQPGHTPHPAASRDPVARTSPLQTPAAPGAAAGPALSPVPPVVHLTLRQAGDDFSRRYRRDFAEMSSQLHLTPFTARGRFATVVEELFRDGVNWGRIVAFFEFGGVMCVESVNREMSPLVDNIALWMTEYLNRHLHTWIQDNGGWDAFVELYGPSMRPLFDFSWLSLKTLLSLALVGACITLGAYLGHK
Sequence of Cytochrome P450 3A4 (Homo sapiens) (P08684 whole entry, looked up): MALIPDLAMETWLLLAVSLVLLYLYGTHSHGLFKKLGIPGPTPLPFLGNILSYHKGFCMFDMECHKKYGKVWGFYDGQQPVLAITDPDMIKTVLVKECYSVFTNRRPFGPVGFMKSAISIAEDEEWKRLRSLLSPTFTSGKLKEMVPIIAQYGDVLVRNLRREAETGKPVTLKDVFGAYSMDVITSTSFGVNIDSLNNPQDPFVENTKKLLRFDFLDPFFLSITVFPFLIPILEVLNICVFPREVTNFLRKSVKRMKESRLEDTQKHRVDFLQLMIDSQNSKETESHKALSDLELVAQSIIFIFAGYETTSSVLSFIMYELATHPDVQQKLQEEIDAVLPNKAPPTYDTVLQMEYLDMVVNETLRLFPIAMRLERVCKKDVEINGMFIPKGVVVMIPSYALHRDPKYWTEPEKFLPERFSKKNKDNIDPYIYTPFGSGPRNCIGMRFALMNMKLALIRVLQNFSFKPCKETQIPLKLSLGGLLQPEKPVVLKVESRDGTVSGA

In the case of `O=C(O)COc1nc(Cl)c(Cl)cc1Cl`, the compound was classed as inactive (in [1]; in [2]; in [3]; in experiment [4]; in experiment [5]; in the experiment with BCL2L11 (gene 10018)). The call (in experiment [6]; in [7]; in experiment [8]; with Caspase-3 (Homo sapiens); in experiment [9]; in experiment [10]) was inactive. The result (in experiment [11]; in the experiment with CYP2C8 (gene 1558); with CYP2C9 (gene 1559); in the experiment with CYP2E1 (gene 1571); with CYP4A11 (gene 1579); in [14]) was inactive. For the same compound, the AC50 in [12] and in [13] was 51 µM (active) in each case.
Turning to `Cc1c(F)c(F)c(COC(=O)C2C(/C=C(\Cl)C(F)(F)F)C2(C)C)c(F)c1F` (centres undefined), the compound was called inactive (in experiment [1]; in experiment [2]; in experiment [3]; in [4]; in [5]; with BCL2L11 (gene 10018)). Moreover, the outcome (in experiment [6]; in [7]; in experiment [8]; with Caspase-3 (Homo sapiens); in experiment [9]; in experiment [10]) was inactive. For the same compound, the result (in experiment [11]; in experiment [12]; in experiment [13]; in the experiment with CYP2C8 (gene 1558); in the experiment with CYP2C9 (gene 1559); with CYP4A11 (gene 1579)) was inactive. In [14], the compound was called inactive. The AC50 with CYP2E1 (gene 1571) was 72.3 µM (active).
Regarding `CCCCNC(=O)n1c(NC(=O)OC)nc2ccccc21`, the outcome (in experiment [1]; in experiment [2]; in [3]; in experiment [4]; in [5]; in the experiment with BCL2L11 (gene 10018)) was inactive. Also, the compound was called inactive (in experiment [7]; in [8]; with Caspase-3 (Homo sapiens); in experiment [9]; in experiment [11]; in experiment [12]). Moreover, the compound was classed as inactive (in experiment [13]; in the experiment with CYP2C8 (gene 1558); with CYP2C9 (gene 1559); with CYP2E1 (gene 1571); in the experiment with CYP4A11 (gene 1579); in [14]). Moreover, the concentration at half-maximal activity (AC50) in [10] is 20.7 µM (active).

As a reminder, the AC50 is the concentration at which the activity in the assay is half-maximal.

(Values after PubChem BioAssay (EPA / NIEHS).)
